Assay [1] has as its target Cellular tumor antigen p53 (Homo sapiens) (UniProt P04637). The assay is described as follows: Primary qHTS for small molecule compounds that upregulate eGFP-tagged delta133p53alpha (in N-terminal) cells. (AID 2060322).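 For activation: cells pre-induced with doxycycline then dosed without doxycycline; 0% = DMSO vehicle and 100% = reference activator.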 Note: nearly all actives have a fitted effect of over 75% in size. Note: potency is the fitted concentration of half-maximal effect. The note with it: NCI-H358 eGFP-delta133p53alpha fluorescence, 24 h; activation: active compounds read high. The procedure, abridged: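 NCI-H358 cells pre-induced 24 h with 10 ng/ml doxycycline for eGFP-delta133p53alpha, plated dox-free and exposed 24 h at 37C to titrated compounds. Fixed, Hoechst-stained; gated GFP peak intensity by laser scanning cytometry, normalized to DMSO (0%) and 57.5 uM 5-azacytidine (100%).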
In general terms: qHTS replaces the single test concentration by a dilution series.

Assay [2] addresses Aldehyde dehydrogenase, mitochondrial (Homo sapiens) (UniProt P05091). The assay is described as follows: qHTS for Inhibitors of the Aldehyde Dehydrogenase Family (ALDH2) Primary screen (AID 2061308).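 Note: plate controls were vehicle for no effect and reference inhibitor for full effect; nearly all actives have a fitted effect of over 55% in size.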 The note with it: ALDH2 enzyme inhibition qHTS, 1536-well; series mostly up to 56 µM.
Assay [3] addresses Retinaldehyde dehydrogenase 3 (Homo sapiens) (UniProt P47895). The assay is described as follows: qHTS for Inhibitors of the Aldehyde Dehydrogenase Family (ALDH1A3) Primary screen (AID 2061315).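 Note: plate controls were DMSO vehicle for no effect and reference inhibitor for full effect.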 The following applies: ALDH inhibition qHTS; series mostly up to 56 µM.

Results filed as inconclusive are left out. Unmarked numbers belong to inactive results. The source made the active and inactive calls. Calls come from the whole dose curve; as a rule, active = well fitted curve in the direction sought with a large enough effect; inconclusive = small, poorly fitted or top-dose-only effect, or another doubt; inactive = no such curve, though single readings can be large; an effect the other way counts as inactive or inconclusive.

Cellular tumor antigen p53 (Homo sapiens), sequence (P04637 whole entry, looked up): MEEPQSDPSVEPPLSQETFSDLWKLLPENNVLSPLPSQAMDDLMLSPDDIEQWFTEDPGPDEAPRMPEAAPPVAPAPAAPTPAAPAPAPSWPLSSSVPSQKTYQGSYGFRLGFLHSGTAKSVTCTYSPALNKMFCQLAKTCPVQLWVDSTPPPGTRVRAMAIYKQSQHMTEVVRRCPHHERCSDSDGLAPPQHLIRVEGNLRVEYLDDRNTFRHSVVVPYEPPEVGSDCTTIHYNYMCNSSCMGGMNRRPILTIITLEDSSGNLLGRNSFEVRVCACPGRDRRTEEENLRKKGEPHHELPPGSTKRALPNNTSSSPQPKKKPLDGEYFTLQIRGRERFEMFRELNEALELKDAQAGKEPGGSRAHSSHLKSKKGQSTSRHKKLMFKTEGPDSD

On to `COC(=O)C1=C[C@@H](O)[C@@H](O)[C@H](O[C@@H]2O[C@H](CO)[C@@H](O)[C@H](O)[C@H]2OC(=O)/C=C/c2ccccc2)C1`, for which the activation in assay [1] was -26%. Besides, the Potency result in assay [2] and in assay [3] was “inactive” each time.
Consider `C=CC(C)(O)CC[C@H]1C(=C)CCC2[C@](C)(C(=O)O)CCC[C@@]21C` (some centres undefined), for which the activation in assay [1] was 24.1%. The Potency result in assay [2] and in assay [3] was “inactive” each time.
Take `C=C1C(=O)O[C@@H]2C[C@H](C)C3=CC(=O)[C@H](O)[C@@]3(C)C[C@H]12`: in assay [1], the Potency is 30.1 µM (active). The Potency entry in assay [2] and in assay [3] was “inactive” in each case.
Consider `CC1(O)CCC2C(C3C1CCC3(C)O)C2(C)C` (centres undefined), for which the activation in assay [1] was -1.79%. The Potency entry in assay [2] and in assay [3] was “inactive” throughout.
Turning to `CC1=C2C3OC(=O)C(C)C3(O)CCC2(C)CCC1` (centres undefined), the activation in assay [1] was 2.68%. In addition, the Potency result in assay [2] and in assay [3] was “inactive” in each case.
Take `COC1=CC(=O)CC(C)C12Oc1cc(OC)cc(O)c1C2=O` (centres undefined): in assay [1], the activation is 16.8%. In addition, the Potency entry in assay [2] and in assay [3] was “inactive” throughout.
For the compound `CC(=O)O[C@@]1(C)C[C@@H](O)[C@]2(O)C=CO[C@@H](O[C@@H]3O[C@H](CO)[C@@H](O)[C@H](O)[C@H]3O)[C@@H]21`, the activation in assay [1] is -14.5%. Further, the Potency entry in assay [2] and in assay [3] was “inactive” throughout.
As to `COc1ccc(NC(=O)C2C[C@H](C)CC[C@H]2C(C)C)cc1` (some centres undefined), the activation in assay [1] was 5.67%. Besides, the Potency entry in assay [2] and in assay [3] was “inactive” each time.
For the compound `CC1(C)CC23[C@@H]4CC(=O)[C@@H]2COC(=O)[C@@H]3CC[C@H]41`, the activation in assay [1] is -5.36%. Also, the Potency entry in assay [2] and in assay [3] was “inactive” throughout.
`CC1(C)CC[C@]2(C(=O)O)CC[C@]3(C)C(=CCC4[C@@]5(C)C[C@H](O)[C@H](O[C@@H]6OC[C@H](O)[C@H](O)[C@H]6O)[C@@](C)(CO)C5CC[C@]43C)[C@@H]2C1` (some centres undefined): the activation in assay [1] was -9.16%. The Potency result in assay [2] and in assay [3] was “inactive” each time.
On to `CO[C@H]1O[C@@H]2O[C@@]3(C)CCC4[C@H](C)CCC([C@H]1C)[C@]42OO3` (some centres undefined), for which the activation in assay [1] is 11.7%. Further, the Potency result in assay [2] and in assay [3] was “inactive” throughout.
With `COc1cc2c(cc1OC)N1C(=O)C[C@@]34C=CC[N@+]5([O-])CC[C@H]2[C@H](CC3)[C@@]145`, the activation in assay [1] was 5.36%. The Potency result in assay [2] and in assay [3] was “inactive” in each case.
Consider `Cn1c(=O)c2nc(/C=C/c3cccc(Cl)c3)n(C)c2n(C)c1=O`, for which, in assay [1], the activation is -2.33%. Also, the Potency entry in assay [2] and in assay [3] was “inactive” in each case.
Take `CC(=O)O[C@H]1[C@H](O[C@H]2CC[C@]34C[C@]35CC[C@]3(C)[C@@H]([C@@]6(C)CC[C@@H](C(C)(C)O)O6)[C@@H](O)C[C@@]3(C)[C@@H]5C[C@H](O[C@@H]3O[C@H](CO)[C@@H](O)[C@H](O)[C@H]3O)[C@H]4C2(C)C)OC[C@@H](OC(C)=O)[C@@H]1O`: the activation in assay [1] was -7.67%. Moreover, the Potency entry in assay [2] and in assay [3] was “inactive” throughout.
Regarding `COc1cc(O)c2c(c1)C1=C[C@H](O)[C@@H](O)C[C@]1(C)OC2=O`, the activation in assay [1] is 1.53%. Moreover, the Potency entry in assay [2] and in assay [3] was “inactive” in each case.
With `COc1ccc([C@H]2OC[C@H]3O[C@@H](O[C@H]4[C@@H]2NC[C@@H]4O)[C@H](O)[C@H]3O)cc1`, the Potency in assay [1] was 5.24 µM (active). Moreover, the Potency entry in assay [2] and in assay [3] was “inactive” each time.
Take `CC1=CCC2C(C)(C)CCCC2(C)C1CC12OC1C(O)C(CO)=CC2O` (centres undefined): the activation in assay [1] was -16.8%. Moreover, the Potency entry in assay [2] and in assay [3] was “inactive” each time.
As to `NC1CCCCN(c2c(F)cc3c(=O)c(C(=O)O)cn(C4CC4)c3c2Cl)C1` (centres undefined), the activation in assay [1] is -8.59%. In addition, the Potency result in assay [2] and in assay [3] was “inactive” throughout.
